Measured values: PubChem BioAssay AID489038 (National Center for Advancing Translational Sciences (NCATS), 2010)
Records with an inconclusive call do not appear. Unmarked numbers belong to inactive results. Active and inactive are the calls of the source. The call rests on the fitted dose curve; in most records, active means well fitted inhibition curve with a large enough effect; inconclusive means small, poorly fitted or top-dose-only effect, or effect the other way; inactive means no such curve, though single readings can be large or run the other way.

assay: DHR3 selectivity assay for inhibitors of ROR gamma transcriptional activity; settings: Drosophila S2 Gal4-DHR3 UAS-luciferase, 20 h; series mostly up to 92.2 µM; activity change, negative = inhibition: at the top concentration
Source text: NIH Molecular Libraries Probe Production Network [MLPCN] NIH Chemical Genomics Center [NCGC] MLPCN Grant: R03 DA026211-01 Assay Provider: Dan Littman, New York University Assay Overview: The retinoic acid-related orphan receptor (ROR) gamma is a transcription factor that has a central role in the differentiation of Th17 cells, a subset of T helper cells that secrete the inflammatory cytokines IL-17A, IL-17F, and IL-22. Th17 cells have been implicated in graft versus host disease, autoimmune disease and asthma. RORgamma is induced in naive T helper cells in the presence of TGF-beta combined with IL-6, IL-21, or IL-23, and thereafter directs the expression of the Th17 lineage cytokines. To identify […] inhibitors, a Drosophila Schneider cell line was stably transfected with two vectors: a gene expressing a fusion of the Gal4 DNA binding domain and the transactivation domain of the Drosophila Hormone Receptor 3 (DHR3), under the control of the metallothionine promoter and a Photinus luciferase reporter regulated by the Gal4 binding site enhancer, UAS. […] Small molecule inhibitors that inhibit components common to the RORgamma and DHR3 assays, such as proteins that interact with general nuclear hormone receptors, will be active in both assays and thus scored as nonselective.
Assay Protocol Summary: For screening, 600 cells in 4 uL/well were dispensed into white solid 1536-well plates (Grenier) using a solenoid-based dispenser. Following transfer of 23 nL compound or DMSO vehicle by a pin tool, the plates were incubated 1 hr at ambient temperature, and 1 uL/well copper sulfate (700 uM final concentration) was added. The plates were centrifuged 15 s at 1000 RPM and incubated 20 hr at ambient temperature. After addition of 1.5 uL Photinus luciferase detection reagent, the plates were incubated 10 min at ambient temperature and then read by an ViewLux (Perkin Elmer) to detect luminescence.
On the % scale 0 is the no-effect control and ±100 the full control effect; potency means the concentration at half of the fitted maximal effect.

SMILES	activity change, negative = inhibition	Potency
COc1cc(O)c(C(CC(=O)NC2CCC(C)CC2)c2ccc3c(c2)OCO3)c(OC)c1 (stereo not given)	8.82%	–
Cc1cc(C)c2[nH]c(C(=O)Nc3ccc4c(c3)OCO4)cc2c1	–	204 nM (active)
COc1cc(O)c(C(CC(=O)N2CCOCC2)c2ccc(C)cc2)c(OC)c1 (stereo not given)	3.9%	–
COc1ccccc1C(CC(=O)N1CCCC(C)C1)c1ccccc1 (stereo not given)	7.3%	–
COc1ccc(-c2c[n+]3c(n2-c2ccc(C)cc2)CCCCC3)cc1	–	8120 nM (active)
CCC(=O)C1CCCN(C(=O)CC(c2ccc3c(c2)OCO3)c2c(O)cc(OC)cc2OC)C1 (stereo not given)	23.3%	–
Cc1cccc(-c2nc3cc(NC(=O)C4CCCO4)ccc3o2)c1 (stereo not given)	–	2290 nM (active)
COc1cc(O)c(C(CC(=O)N2CCc3ccccc32)c2ccc3c(c2)OCO3)c(OC)c1 (stereo not given)	27.4%	–
CCOC(=O)c1sc(NC(=O)c2cc3c(s2)CCC(C)C3)nc1C (stereo not given)	–	51.2 nM (active)
Cc1cc(C)c2sc(NC(=O)c3ccc(N4C(=O)CCC4=O)cc3)nc2c1	–	102 nM (active)
CCC1(CC)CCN(C(=O)CC(c2ccc3c(c2)OCO3)c2c(O)cc(OC)cc2OC)C1 (stereo not given)	18.8%	–
Cc1ccc(Sc2cncc3sc(C(N)=O)cc23)cc1	–	102 nM (active)
CC1CCCN(C(=O)CC(c2ccc3c(c2)OCO3)c2ccc3ccccc3c2O)C1 (stereo not given)	23.6%	–
COc1ccccc1CNC(=O)[C@@H](NC(=O)C1CCN(C(=O)[C@@H]2CCCN2C(=O)OC(C)(C)C)CC1)C(C)C	19.8%	–
C[C@@H]1[C@H](C)CC[C@]2(C(=O)O)CC[C@]3(C)C(=CC[C@@H]4[C@@]5(C)CC[C@H](O)C(C)(C)[C@H]5CC[C@]43C)[C@@H]12	–	18200 nM (active)
CCOC(=O)C1CCN(CC(=O)Nc2cc(C)nn2-c2nc3ccccc3s2)CC1	–	7240 nM (active)
COCC1CCCN(C(=O)CC(c2ccc3c(c2)OCO3)c2c(O)cc(OC)cc2OC)C1 (stereo not given)	0.668%	–
CCOC(=O)Cn1c(CN2CCc3ccccc3C2)nc2c1c(=O)n(C)c(=O)n2C	–	6450 nM (active)
COc1ccc(C(CC(=O)N2CCCC(C)C2)c2ccc3c(c2)OCO3)c(O)c1 (stereo not given)	13%	–
COc1cc(OC)c(C(CC(=O)N2CCCC(C)C2)c2ccc3c(c2)OCO3)c(OC)c1 (stereo not given)	27.2%	–

SMILES	activity change, negative = inhibition	Potency
COc1cc(O)c(C(CC(=O)N2CCC(C)CC2)c2ccc(OC)c(OC)c2)c(OC)c1 (stereo not given)	23.2%	–
COc1cc(O)c(C(CC(=O)N2CCCC(C(=O)c3ccccc3)C2)c2ccc3c(c2)OCO3)c(OC)c1 (stereo not given)	-19.8%	–
COc1cc(OC)c(C(CC(=O)N2CCCC(C)C2)c2ccc3c(c2)OCO3)c(OCc2ccccc2)c1 (stereo not given)	–	14400 nM (active)
COc1cc(O)c(C(CC(=O)N2CCCC(C(F)(F)F)C2)c2ccc3c(c2)OCO3)c(OC)c1 (stereo not given)	-17.6%	–
COc1ccc(C(CC(=O)Nc2ccc(F)cc2)c2ccccc2)cc1 (stereo not given)	17%	–
COc1ccc(C(CC(=O)N2CCCC(C)C2)c2c(O)cc(OC)cc2OC)c(OC)c1 (stereo not given)	15.3%	–
COc1cc(OC)c(C(CC(=O)N2CC(C)CC(C)C2)c2ccc3c(c2)OCO3)c(OCC(N)=O)c1 (stereo not given)	15.1%	–
COc1ccc(C(=O)/C=C/c2ccc(OC)cc2OC)c(O)c1	–	645 nM (active)
COc1cc(O)c(C(CC(=O)N2CCCC(C)C2)c2cccc3ccccc23)c(OC)c1 (stereo not given)	12.5%	–
CC1=C(\C=C/C(C)=C/C=C\C(C)=C\C(=O)O)C(C)(C)CCC1	-6.6% [at 20 µM]	–
O=C(CCCN1C(=O)/C(=C/c2ccccc2Cl)SC1=S)Nc1cccnc1	–	645 nM (active)
COc1cc(O)c(C(CC(=O)N2CCCC(C)C2)c2ccc3c(c2)OCO3)c(OC)c1 (stereo not given)	-6.85%	–
CCOc1ncccc1C(=O)OCC(=O)Nc1ccc(-c2nc3ccc(C)cc3s2)cc1	–	363 nM (active)
Cc1ccc(C(C)C)c(C(CC(=O)N2CCCC(C)C2)c2ccc3c(c2)OCO3)c1O (stereo not given)	-27.4%	–
COc1cc(O)c(C(CC(=O)N(C)c2cccc(C)c2)c2ccc3c(c2)OCO3)c(OC)c1 (stereo not given)	-32.8%	–
COc1cc(O)c(C(CC(=O)NCc2ccccc2)c2ccc3c(c2)OCO3)c(OC)c1 (stereo not given)	15.4%	–
COc1cc(O)c(C(CC(=O)N2CCCC(C#N)C2)c2ccc3c(c2)OCO3)c(OC)c1 (stereo not given)	11.7%	–
COc1cc(O)c(C(CC(=O)N2CCCC(C)(C)C2)c2ccc3c(c2)OCO3)c(OC)c1 (stereo not given)	6.53%	–
Cc1cccc(C(CC(=O)NCCc2ccccc2)c2ccccc2)c1O (stereo not given)	21.2%	–
CCNC(=O)CCc1nc(-c2ccc(C(C)(C)C)cc2)no1	–	115 nM (active)
